Test results: PubChem BioAssay (Tox21)
Records with an inconclusive call do not appear. Active and inactive are the calls of the source. Unless noted, the call rests on the fitted dose curve; in most records, active means well fitted curve in the direction sought with a large enough effect in the repeat runs; inconclusive means weak or mixed curves; inactive means no such curve, though single readings can be large; an effect the other way counts as inactive or inconclusive.

Tests used:
[1] = qHTS assay for small molecules that induce genotoxicity in human embryonic kidney cells expressing luciferase-tagged ATAD5 (AID 651632); further: nearly all actives have a fitted effect of over 15% in size
Method in brief: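 Concentration-response screen for ATAD5 upregulation in HEK293T luciferase reporter cells; 16 hr treatment at 37C, then luminescence after 30 min with Amplite at room temperature.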

[2] = qHTS assay for small molecules that induce genotoxicity in human embryonic kidney cells expressing luciferase-tagged ATAD5 - cell viability (AID 651634; calls by dose curve; further: nearly all actives have a fitted effect of over 25% in size; further: potency means the concentration at half of the fitted maximal effect)
Method in brief: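 15.5 hr compound or vehicle exposure of HEK293T cells expressing luciferase-tagged ATAD5 at 37C; live-cell protease activity is read by fluorescence after 30 min of CellTiter-Fluor.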

[3] = qHTS assay for small molecule disruptors of the mitochondrial membrane potential - cell viability (AID 720634; calls by dose curve; further: nearly all actives have a fitted effect of over 20% in size; further: potency means the concentration at half of the fitted maximal effect)
Method in brief: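 In this qHTS format, HepG2 cells plated overnight were pinned with compound, incubated 1 hr, and assayed for ATP luminescence with CellTiter-Glo after m-MPI dye addition.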

[4] = qHTS assay to test for compound auto fluorescence at 590 nm (red) in HepG2 cells (AID 720674)
Method in brief: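 1 hr compound incubation on HepG2 cells, 37 C, 5% CO2; plate read ex 540 nm / em 590 nm; intensities reported as Rose Bengal sodium equivalents.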

[5] = qHTS assay to test for compound auto fluorescence at 535 nm (green) in HepG2 cells (AID 720675)
[6] = qHTS assay to test for compound auto fluorescence at 460 nm (blue) in HEK293 cells (AID 720678)
Method in brief: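 HEK293 cells (2,000 per well, medium with 10% dialyzed FBS) attached for 4-5 hr at 37C, then received compound and stood overnight at 37C, 5% CO2. Blue fluorescence was read at Ex/Em 405/460 nm and expressed relative to triamterene.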

[7] = qHTS assay to test for compound auto fluorescence at 590 nm (red) in HEK293 cells (AID 720679)
Method in brief: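 HEK293 cells (2,000/well, medium with 10% dialyzed FBS) attached for 4-5 hr at 37C, received 23 nL compound and were incubated overnight at 37C, 5% CO2. Red fluorescence was then read at 540/590nm Ex/Em, referenced to Rose Bengal sodium.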

[8] = qHTS assay to test for compound auto fluorescence at 535 nm (green) in HEK293 cells (AID 720680)
[9] = qHTS assay to test for compound auto fluorescence at 460 nm (blue) in HEK293 cell free culture (AID 720681)
Method in brief: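 Blue fluorescence (Ex 405/Em 460 nm, triamterene-equivalent) was read immediately after pin transfer of compound or DMSO into medium (DMEM, 10% FBS) without cells.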

[10] = qHTS assay to test for compound auto fluorescence at 535 nm (green) in HEK293 cell free culture (AID 720682)
Method in brief: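 No cells present: wells hold DMEM supplemented with 10% FBS, into which compound or vehicle is pinned. Green emission is then recorded (485 nm excitation, 535 nm emission) and scaled to fluorescein.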

[11] = qHTS assay to test for compound auto fluorescence at 590 nm (red) in HEK293 cell free culture (AID 720683)
Method in brief: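 Red-channel autofluorescence of compounds in culture medium (DMEM, 10% FBS), no cells, measured at 540/590 nm. Rose Bengal sodium is the reference fluorophore for equivalence.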

[12] = qHTS assay to test for compound auto fluorescence at 590 nm (red) in HepG2 cell free culture (AID 720684)
Method in brief: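 No cells present: MEM + 10% FBS only. Compound pinned in, red label read (540/590 nm). Activity = fluorescence equivalent to Rose Bengal sodium.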

[13] = qHTS assay to test for compound auto fluorescence at 460 nm (blue) in HepG2 cell free culture (AID 720685)
Method in brief: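 Cell-free plates of MEM plus 10% FBS received 23 nL compound or DMSO vehicle; blue-channel (405/460 nm) intensity scored against triamterene as reference fluorophore.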

[14] = qHTS assay to test for compound auto fluorescence at 535 nm (green) in HepG2 cell free culture (AID 720686)
[15] = qHTS assay to test for compound auto fluorescence at 460 nm (blue) in HepG2 cells (AID 720687)
Method in brief: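 Blue-channel autofluorescence (Ex/Em 405/460 nm, triamterene-equivalent) was measured after 1 hr compound exposure at 37 C, 5% CO2. Cells were HepG2, plated overnight at 37 C in MEM plus 10% FBS.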

[16] = target: Glucocorticoid receptor (Homo sapiens) (UniProt P04150); experiment: qHTS assay to identify small molecule agonists of the glucocorticoid receptor (GR) signaling pathway (AID 720691; active means well fitted activation curve with a large enough effect in the signal ratio in the repeat runs, not every such curve was filed as active; the % refers to the signal ratio)
Method in brief: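 Measures GR pathway activation through a GRE-beta-lactamase reporter stably integrated in HeLa cells, with 18 h compound treatment at 37 C and fluorescence detection using a FRET substrate.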

[17] = qHTS assay for small molecule disruptors of the mitochondrial membrane potential (AID 720635); further: potency means the concentration at half of the fitted maximal effect
Method in brief: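 Mitochondrial membrane potential tracked with Mito-MPS dye, red aggregates (ex 540/em 590 nm) against green monomers (ex 490/em 535 nm). Compound treatment 1 hr at 37C, dye 30 min in HepG2.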

[18] = qHTS assay for small molecule agonists of the p53 signaling pathway - cell viability (AID 651633; calls by dose curve;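 further: p53RE-bla HCT reporter cells with a stable beta-lactamase p53 reporter; series mostly up to about 83 µM; nearly all actives have a fitted effect of over 30% in size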)
Method in brief: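 Viability counter-read: CellTiter-Glo luminescence (30 min, room temperature) in the same p53RE-bla plates. These plates had been exposed to compounds for 16 h at 37 C.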
On the % scale 0 is the no-effect control and ±100 the full control effect.

Glucocorticoid receptor (Homo sapiens), sequence (P04150 whole entry, looked up): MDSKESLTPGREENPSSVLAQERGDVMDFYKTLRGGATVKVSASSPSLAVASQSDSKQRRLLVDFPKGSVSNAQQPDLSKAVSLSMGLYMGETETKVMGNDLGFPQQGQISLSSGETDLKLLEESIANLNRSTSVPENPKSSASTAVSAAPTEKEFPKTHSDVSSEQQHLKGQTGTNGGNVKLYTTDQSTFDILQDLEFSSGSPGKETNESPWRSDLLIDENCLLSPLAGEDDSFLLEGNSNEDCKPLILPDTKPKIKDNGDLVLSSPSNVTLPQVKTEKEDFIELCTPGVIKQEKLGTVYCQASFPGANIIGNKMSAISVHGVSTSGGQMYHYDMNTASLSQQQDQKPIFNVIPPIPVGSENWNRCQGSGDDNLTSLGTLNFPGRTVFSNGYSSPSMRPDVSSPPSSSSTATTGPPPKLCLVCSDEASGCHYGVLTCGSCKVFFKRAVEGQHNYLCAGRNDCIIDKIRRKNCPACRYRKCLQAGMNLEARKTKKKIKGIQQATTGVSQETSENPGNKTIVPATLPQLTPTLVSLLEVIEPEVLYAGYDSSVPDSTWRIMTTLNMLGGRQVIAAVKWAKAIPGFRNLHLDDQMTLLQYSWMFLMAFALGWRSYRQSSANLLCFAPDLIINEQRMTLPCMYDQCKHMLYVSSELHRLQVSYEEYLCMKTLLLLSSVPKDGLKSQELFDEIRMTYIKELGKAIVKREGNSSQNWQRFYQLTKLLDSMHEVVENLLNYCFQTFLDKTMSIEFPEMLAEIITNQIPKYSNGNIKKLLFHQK

Brc1cc(Br)c(Oc2cc(Br)c(Br)cc2Br)cc1Br
inactive: Potency [1] | Potency [2] | Potency [3] | outcome [4] | outcome [5] | Potency [6] | outcome [7] | outcome [8] | Potency [9] | outcome [10] | outcome [11] | outcome [12] | Potency [13] | outcome [14] | Potency [15]

CCCCCCCCOc1ccc(C(=O)O)cc1
inactive: Potency [1] | Potency [3] | outcome [5] | outcome [7] | outcome [8] | Potency [9] | outcome [10] | outcome [11] | outcome [12] | Potency [13] | outcome [14] | Potency [15] | Potency [16]

O=[N+]([O-])c1cc(C2CCCCC2)c(O)c([N+](=O)[O-])c1
inactive: Potency [1] | outcome [4] | outcome [5] | Potency [6] | outcome [7] | outcome [8] | Potency [9] | outcome [10] | outcome [11] | outcome [12] | Potency [13] | outcome [14] | Potency [15] | Potency [16]
active: Potency [2] 19300 nM | Potency [3] 343 nM | Potency [17] 153 nM

C/C=C\C/C=C/CCCCCCCCOC(C)=O
inactive: Potency [1] | Potency [2] | Potency [3] | Potency [17] | outcome [4] | outcome [5] | Potency [6] | outcome [7] | outcome [8] | Potency [9] | outcome [10] | outcome [11] | outcome [12] | Potency [13] | outcome [14] | Potency [15]

CCOC(=O)OC(C)OC(=O)[C@@H]1N2C(=O)[C@@H](NC(=O)[C@H](N)c3ccccc3)[C@H]2SC1(C)C (stereo partly specified)
inactive: Potency [1] | Potency [2] | Potency [3] | fluorescence, relative to Rose Bengal [4] -0.696% [at 18.6 µM] | fluorescence, % of fluorescein control [5] 0.0265% [at 18.6 µM] | fluorescence, % of triamterene [6] 0.659% [at 18.6 µM] | fluorescence, % of fluorescent control [7] 0.375% [at 18.6 µM] | fluorescence, % of fluorescein [8] 0.0714% [at 18.6 µM] | fluorescence, % of fluorescent control [9] 0.602% [at 18.6 µM] | activity change [10] -0.0186% [at 18.6 µM] | fluorescence, % of fluorescent control [11] -0.265% [at 18.6 µM] | fluorescence, % of fluorescent control [13] 0.443% [at 18.6 µM] | fluorescence, % of fluorescent control [15] 0.278% [at 18.6 µM]

C=CCc1ccccc1OCC(O)CNC(C)C (stereo unspecified)
inactive: Potency [18] | Potency [2] | Potency [3] | outcome [4] | outcome [5] | Potency [6] | outcome [7] | Potency [9] | outcome [10] | outcome [11] | outcome [12] | Potency [13] | Potency [15]

CC(=O)N/N=C/c1ccc([N+](=O)[O-])o1
inactive: Potency [1] | Potency [2] | Potency [3] | outcome [4] | outcome [5] | Potency [6] | outcome [7] | outcome [8] | Potency [9] | outcome [10] | outcome [11] | Potency [13] | outcome [14] | Potency [15] | Potency [16]

CN1C(=O)c2ccccc2C1=O
inactive: Potency [18] | Potency [2] | Potency [3] | outcome [5] | Potency [6] | outcome [7] | outcome [8] | Potency [9] | outcome [10] | outcome [11] | outcome [12] | Potency [13] | Potency [15] | Potency [16]
